Sampled rows, rich in hits. Any-hit rate of the full collection: about 5.3%.
IMPase Li cell: IMPase inhibition in cells with lithium potentiation. 210,000 tested, 0.35% active. CHO-M1 cells, IP1 TR-FRET (IP-One), carbachol + lithium. Potency, µM (top dose mostly 59.4 µM), inactives show top-dose activity, negative = IMPase inhibition, actives largely listed as inhibitors;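 also: IP1 builds up when IMPase is blocked and the TR-FRET signal falls; potency is read from the fitted curve at half-maximal effect; plate controls were basal vehicle for no effect and high inhibitor control for full effect; nearly all actives have a fitted effect of over 50% in size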
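Concentration–response in CHO-M1 cells, lithium-potentiated; 30 min at 37C. IP1 detected by competitive TR-FRET after 10 min lysis at RT. Hill-fitted AC50.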
ALOX12 inhib: blocks human 12-lipoxygenase activity | purified 12-hLO, xylenol orange hydroperoxide absorbance | 150,000 tested, 0.12% active | AID 1452 | P18054 | Potency, µM (series often up to 57.1 µM), for inactives: at the highest dose activity change, negative = inhibition, hits mostly inhibitors; also: potency is read from the fitted curve at half-maximal effect; nearly all actives have a fitted effect of over 55% in size
Target sequence (P18054 whole entry, looked up): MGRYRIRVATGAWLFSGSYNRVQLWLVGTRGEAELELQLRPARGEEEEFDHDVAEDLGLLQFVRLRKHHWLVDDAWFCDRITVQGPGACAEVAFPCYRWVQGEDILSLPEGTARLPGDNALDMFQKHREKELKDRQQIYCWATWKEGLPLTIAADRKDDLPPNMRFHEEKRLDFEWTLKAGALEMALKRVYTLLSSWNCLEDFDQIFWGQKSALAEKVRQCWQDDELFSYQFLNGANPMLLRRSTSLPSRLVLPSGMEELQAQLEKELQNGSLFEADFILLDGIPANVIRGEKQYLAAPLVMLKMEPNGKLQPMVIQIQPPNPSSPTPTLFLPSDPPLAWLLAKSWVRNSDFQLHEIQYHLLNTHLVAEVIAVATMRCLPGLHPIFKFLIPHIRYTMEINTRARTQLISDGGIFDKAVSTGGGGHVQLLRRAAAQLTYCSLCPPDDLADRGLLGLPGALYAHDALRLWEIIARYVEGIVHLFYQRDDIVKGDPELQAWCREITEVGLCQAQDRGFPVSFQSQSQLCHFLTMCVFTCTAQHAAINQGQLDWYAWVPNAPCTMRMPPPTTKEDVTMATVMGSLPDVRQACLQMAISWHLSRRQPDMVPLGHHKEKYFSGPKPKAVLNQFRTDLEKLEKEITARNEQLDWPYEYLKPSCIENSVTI
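Hydroperoxide output read as Fe(III)-xylenol orange absorbance, 573-to-405 nm ratio, after 30 min reaction with 40 uM arachidonic acid. Enzyme: 150 nM purified human 12hLO, 15 min compound preincubation; 25 mM Hepes pH 7.0, room temperature.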
PNC inhibitor: inhibitors of perinucleolar compartment assembly | PC3M PTB-GFP, PNC prevalence imaging, 16 h; stronger effect = lower value | activity change (PNC), negative = inhibition, % at 10 µM | 140,000 tested, 3.1% active | AID 2417;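 active = readout at or below -70, meaning at least 70% loss of cells showing the perinucleolar compartment, a nuclear body marking cancer cells; inconclusive = readout between -30 and a set limit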;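 also: plate controls were DMSO wells for no effect and camptothecin positive control wells for full effect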
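Read-out is percentage of cells bearing a perinucleolar compartment, from automated 20x imaging of fixed, Hoechst-stained PC3M PTB-GFP cells. Cells were seeded 4 h, then exposed 16 h to compound (23 nl of library stock) in duplicate plates.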
HPGD block: blocks human HPGD enzyme activity; 150,000 tested, 4.3% active; purified HPGD, NADH fluorescence kinetic, PGE2 substrate; P15428; Potency, µM, for the others: at the highest dose activity change, negative = inhibition, hits mostly inhibitors; active = well fitted inhibition curve with a large enough effect, not every such curve was filed as active; inconclusive = small, poorly fitted or top-dose-only effect, or another doubt; inactive = no such curve, though single readings can be large or run the other way; also: potency is read from the fitted curve at half-maximal effect
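20 nM HPGD preincubated 15 min at room temperature with compound in 50 mM Tris-HCl pH 8, 0.01% Tween 20. Started with 1 mM NAD+ and 30 uM prostaglandin E2; NADH fluorescence (360/450 nm) read 5 times over 30-s intervals, last minus first.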
ALOX15B inhib: 15-hLO-2 (ALOX15B) enzyme inhibition. O15296. purified 15hLO-2, xylenol orange hydroperoxide absorbance. Potency, µM (doses to about 57.1 µM), inactives show top-dose activity change, negative = inhibition, usual class: inhibitors. 110,000 tested, 0.56% active. AID 881; also: potency is read from the fitted curve at half-maximal effect; nearly all actives have a fitted effect of over 60% in size
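Purified human 15hLO-2 (50 nM final) preincubated with compounds 15 min at room temperature in 25 mM Hepes pH 7.5, 0.01% Triton X-100, then 45 uM arachidonic acid added for 90 min; hydroperoxide detected via ferrous/xylenol orange, 573/405 nm absorbance ratio.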
IMPase inh: IMPase inhibition in cells. P97697. inhibition (IP1 accumulation), % at 46.1 µM. 120,000 tested, under 10 active. CHO-M1 cells, IP1 accumulation, HTRF TR-FRET ratio. AID 901; active = well fitted curve in the direction sought with a large enough effect in the signal ratio, not every such curve was filed as active; inconclusive = small, poorly fitted or top-dose-only effect, or a change in a side signal; inactive = no such curve, though single readings can be large or run the other way; the % refers to the signal ratio;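 also: cells stimulated with carbachol in lithium chloride buffer; plate controls were DMSO basal wells for no effect and reference inhibitor wells for full effect; higher means more IMPase inhibition seen as more IP1 and lower FRET ratio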
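Cellular IMPase inhibition is scored as a rise in cytosolic IP1, detected by competitive TR-FRET between d2-labelled IP1 and a europium anti-IP1 antibody. M1-expressing CHO cells were stimulated with carbachol for 30 min at 37C, with lithium (50 mM LiCl) present in the buffer.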
* = called active by the depositor; ? = inconclusive; . = no result shown; [ ] = remark or other dose. Unless noted, calls follow the shape of the dose curve; as a rule, active = well fitted curve in the direction sought with a large enough effect; inconclusive = small, poorly fitted or top-dose-only effect, or another doubt; inactive = no such curve, though single readings can be large; an effect the other way counts as inactive or inconclusive. Unless noted, % is scaled to controls: 0 for no effect and ±100 for the full control effect.

SMILES	IMPase Li cell	ALOX12 inhib	PNC inhibitor	HPGD block	ALOX15B inhib	IMPase inh
O=C(NC(=S)NCCc1ccccc1)c1ccccc1	31%[38.3 µM]	18µM*	?	-22%	13µM*	8
COc1ccc(CCNC(=S)Nc2cccc(C)c2C)cc1	10%[38.3 µM]	?	-25	-3%	25µM*	8
CCC(=O)Nc1cnc(NC(=O)c2cccc(F)c2)cc1C	0%	-4%	-100*	-14%	.	2
O=C(O)C1C2CCC(O2)C1C(=O)NCc1ccc(Cl)cc1 (stereo not drawn)	0%	-3%	19	0%	.	.
O=C1NC(=NCc2ccccc2)S/C1=C/c1ccc(O)cc1	-7%	?	2	2.8µM*	.	.
O=C(NC(=S)Nc1ccccn1)c1cc(-c2ccccc2)nc2ccccc12	5%	2%	-3	-24%	.	.
CCOC(=O)c1sc(NC(=S)NC(=O)C23CC4CC(CC(C4)C2)C3)cc1C	-12%	0%	-8	-10%	.	-1
CCOc1ccc(S(=O)(=O)NCc2csc(C)n2)cc1	29%[38.3 µM]	-7%	-91*	-9%	2%	9
Cc1cc2nc(C)c(Cc3ccccc3)c(=O)n2[nH]1	-5%[38.3 µM]	-2%	?	?	-8%	1
COCCCNC(=O)CCc1nc(-c2ccccc2)no1	28%[38.3 µM]	11%	-19	?	-5%	-1
O=C(Nc1ccccc1)c1cnc2ccccc2n1	-6%	1%	-114*	-12%	.	.
O=C(Nc1c(C(=O)O)[nH]c2ccccc12)NC1CCCCC1	-12%[38.3 µM]	-5%	-100*	?	?	1
CC(C)Cn1c(-c2ccncc2)n[nH]c1=S	4%	.	.	.	.	.
COc1cc(/C=C2/SC(=S)N(CC3CCCO3)C2=O)ccc1O (stereo not drawn)	12%	-6%	-16	25µM*	.	-1
O=C1CCCc2c1[nH]c1ccccc21	.	-15%	?	.	-15%	-4
Cc1cc(C(=O)COC(=O)c2cc(O)c3ccccc3c2O)c(C)n1CC1CCCO1 (stereo not drawn)	10%	.	.	.	.	.
COc1ccc(-n2c(C)cc(C(=O)Cn3nnc4ccccc4c3=O)c2C)cc1	23%[38.3 µM]	-5%	?	-21%	-9%	12
C=C(C)Cn1c(-c2ccncc2)n[nH]c1=S	-15%	.	.	.	.	.
O=C(Cn1nnc(-c2ccccc2F)n1)Nc1ccc(S(=O)(=O)NC2CCCC2)cc1	-16%[38.3 µM]	5%	27	7.1µM*	-19%	0
CN(C)S(=O)(=O)c1cccc(NC(=O)COC(=O)c2cccc(S(=O)(=O)N3CCc4ccccc4C3)c2)c1	2%	-3%	-85*	0%	.	.
CN(C)C(CNC(=O)c1cc(S(=O)(=O)N(C)c2ccccc2)ccc1Cl)c1cccs1 (stereo not drawn)	18%	.	.	.	.	.
COc1ccc(OCc2cccc(C(=O)NN)c2)cc1	-1%	1%	?	-16%	.	.
CC1CCCC(C)N1C(=O)Cc1ccccc1 (stereo not drawn)	49%[38.3 µM]	8%	-2	20µM*	2%	9
COc1cc(Cl)c(C)cc1NC(=O)CSc1cc(Cl)ccc1Cl	16%	-2%	-119*	-9%	.	1
COc1ccc(OCc2nn3c(Cn4cnc5ccccc54)nnc3s2)cc1	-1%[38.3 µM]	0%	43	14µM*	-1%	11
SMILES	IMPase Li cell	ALOX12 inhib	PNC inhibitor	HPGD block	ALOX15B inhib	IMPase inh
CCCCCC1CC(CC(C)C(=O)Nc2nncs2)C(=O)O1 (stereo not drawn)	2%	4%	12	-10%	.	5
N/C(=N\OC(=O)c1ccc2ccccc2c1)c1ccccn1	0%	.	.	.	.	.
COc1ccccc1-c1ccc(=O)n(CC(=O)NCC2CCCO2)n1 (stereo not drawn)	-4%	.	.	.	.	.
CCc1nc(Nc2ccc(OC)c(OC)c2)c2nnn(Cc3ccccc3Cl)c2n1	28%	-8%	-119*	?	.	-1
Cc1cc(C=O)c(C)n1-c1ccc(Cl)c(C(=O)O)c1	-1%	.	.	.	.	.
O=C1C2C3C=CC(CO)(O3)C2C(=O)N1c1ccccc1-c1ccccc1 (stereo not drawn)	15%[38.3 µM]	?	17	7.9µM*	?	15
Cc1ccc(Nc2cc(C)nc3nc(C)nn23)c(C)c1	-5%	1%	1	-18%	.	.
CCC1(C)Cc2nc3[nH]c(=S)n(-c4ccc(C)cc4)c(=O)c3cc2CO1 (stereo not drawn)	8.9µM*	4%	-15	-16%	.	8
CCOC(=O)CNC(c1ccccc1)c1cc(Br)ccc1NC(=O)CCN1CCOCC1 (stereo not drawn)	16%	?	-18	32µM*	.	.
COc1cc(/C=N/NC(=S)Nc2cccc(C(=O)O)c2)cc(OC)c1OC	-3%	-23%	-27	-23%	.	17
Cc1ccc(Cl)cc1N(Cc1ccc(C(=O)NCc2cccnc2)cc1)S(=O)(=O)c1ccccc1	25%[38.3 µM]	-2%	30	-26%	44%	10
COc1ccc(NC(=O)N2CC[C@@]3(CCCN(C(=O)c4cnccn4)C3)C2)cc1	10%	8%	.	-1%	7%	.
CCc1nnc(NC(=O)C(=O)NCCOC(=O)c2ccccc2)s1	26%[38.3 µM]	6%	-15	-12%	-2%	2
CCCCNc1c(N)n(CC(C)C)c(=O)[nH]c1=O	6%	.	.	.	.	.
CC1CCN(C(=S)Nc2ccc3nc4n(c(=O)c3c2)CCCCC4)CC1	2%	-3%	?	13µM*	.	4
COCCNS(=O)(=O)c1ccc(OCC(=O)OC)c(Cl)c1	16%[38.3 µM]	-6%	-6	-10%	-6%	-11
COc1cc2c(cc1OC)C1(CCCC1)C(N)=C2C#N	12%	?	-100*	-12%	.	8
CC1=CC(c2ccccc2)n2nc(N3C(=O)c4ccccc4C3=O)nc2N1 (stereo not drawn)	20%[38.3 µM]	-3%	-5	-5%	-7%	-2
O=C(/C=C/c1ccco1)Nc1cc(Cl)ccc1C(=O)O	-8%	-17%	22	32µM*	.	.
CCOc1cccc(-c2nnc(SCC(=O)Nc3cc(OC)cc(OC)c3)n2N)c1	25µM*	-3%	?	17%	-11%	-5
CCCOc1cc(C)c(S(=O)(=O)N2CCOCC2)cc1C	6%	-7%	?	-9%	.	.
CC1CC(=O)c2cnc(NCC3CCCO3)nc2C1 (stereo not drawn)	11%[38.3 µM]	-2%	-8	-28%	-1%[2.29 µM]	-6
Cc1ccc(N(C(=O)c2csnn2)C(C(=O)NC(C)(C)C)c2cccnc2)cc1 (stereo not drawn)	7%	.	.	.	.	.
CCN(CC)S(=O)(=O)c1cccc(C(=O)N[C@H](C(=O)NCc2ccc(Cl)cc2)C(C)C)c1	21%[38.3 µM]	-7%	-29	-10%	4%	9
O=C(CSc1nnc(-c2ccc(Br)o2)n1Cc1ccccc1)c1ccccc1F	35%[38.3 µM]	-6%	?	32µM*	-20%	1
